Experimental data: PubChem BioAssay AID2221 (Broad Institute, 2009)
Screen size: about 290,000 compounds; about 2,200 (0.76%) were called active. No stated cut-off is given here; in the data, active means inhibition above about 30%; inconclusive means no clear call, values can overlap the other calls; inactive means below that. The entries come from a sample that favours actives as a whole.

Target: Protein RecA (Mycobacterium tuberculosis (strain ATCC 25618 / H37Rv)) (UniProt P9WHJ3)
Assay: Mtb RecA intein splicing inhibitors, primary screen, biochemical, fluorescence, HTS (AID 2221);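 further: 0% = vehicle wells and 100% = reference inhibitor control wells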
Details: cell-free RecA intein splicing, stronger effect = higher value, concentration not given here

Chain of Protein RecA (Mycobacterium tuberculosis (strain ATCC 25618 / H37Rv)) (P9WHJ3 whole entry, looked up): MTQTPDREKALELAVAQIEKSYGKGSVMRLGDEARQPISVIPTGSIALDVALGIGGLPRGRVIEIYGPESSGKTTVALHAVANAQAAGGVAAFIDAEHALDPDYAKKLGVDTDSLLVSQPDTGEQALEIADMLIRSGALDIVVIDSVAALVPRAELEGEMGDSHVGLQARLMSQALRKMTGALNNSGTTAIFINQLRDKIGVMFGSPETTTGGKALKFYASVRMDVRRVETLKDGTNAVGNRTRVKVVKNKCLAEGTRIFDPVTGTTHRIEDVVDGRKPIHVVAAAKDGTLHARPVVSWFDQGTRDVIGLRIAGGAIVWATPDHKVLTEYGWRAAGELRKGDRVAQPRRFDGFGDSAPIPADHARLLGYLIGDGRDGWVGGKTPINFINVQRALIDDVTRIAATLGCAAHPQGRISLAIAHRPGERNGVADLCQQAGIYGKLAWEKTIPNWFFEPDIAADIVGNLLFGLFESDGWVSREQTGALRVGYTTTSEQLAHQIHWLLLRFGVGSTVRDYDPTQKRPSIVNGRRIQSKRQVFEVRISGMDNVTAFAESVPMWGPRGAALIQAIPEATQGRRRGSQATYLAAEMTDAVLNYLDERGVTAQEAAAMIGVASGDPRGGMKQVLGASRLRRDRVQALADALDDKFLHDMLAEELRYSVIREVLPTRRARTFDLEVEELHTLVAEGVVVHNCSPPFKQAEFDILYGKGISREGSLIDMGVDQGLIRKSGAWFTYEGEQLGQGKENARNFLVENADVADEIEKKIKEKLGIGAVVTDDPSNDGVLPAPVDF

Row | Structure (SMILES) | inhibition
1 | C[C@H](C(=O)CC(=O)OC(C)(C)C)[C@H](O)c1ccc(C(F)(F)F)cc1 | 0.927% (inactive)
2 | C[C@H](NC(=O)C1CCN(S(=O)(=O)c2ccccc2)CC1)C(=O)NCc1ccccc1 | 1.64% (inactive)
3 | CCOC(=O)C1=C(c2ccccc2)NC(=S)NC1c1ccc(Cl)cc1 (centres undefined) | 8.84% (inactive)
4 | Cc1ccc(C(=O)COC(=O)CCN2C(=O)C3C4CC(C(Br)C4Br)C3C2=O)cc1 (centres undefined) | 1.16% (inactive)
5 | CC(C)[C@H](NC(=O)OCc1ccccc1)C(=O)OCc1ccccc1 | 7.54% (inactive)
6 | O=c1[nH]c2ccccc2n2c(-c3ccccc3)nnc12 | 33.2% (active)
7 | CCOC(=O)c1cc(S(=O)(=O)NCCc2ccc(OC)c(OC)c2)cn1C | -0.521% (inactive)
8 | COc1ccc(-c2[nH]nc3c2C(c2ccncc2)C(C#N)=C(N)O3)cc1 (centres undefined) | 69.7% (active)
9 | N#Cc1c(-c2ccccc2)cc(-c2ccccc2)nc1SCC(=O)O | 0.292% (inactive)
10 | O=C(O)C1CCCN(CCC=C(c2ccccc2)c2ccccc2)C1 (centres undefined) | -1.43% (inactive)
11 | CC(C)(C)OC(=O)c1c(N)n(CCCN2CCCC2=O)c2nc3ccccc3nc12 | -350% (inactive)
12 | COc1ccc2cc1Oc1ccc(cc1)C[C@H]1c3cc(c(OC)cc3CCN1C)Oc1c(O)c(OC)cc3c1[C@H](C2)N(C)CC3 | -4.49% (inactive)
13 | CCOc1ccc(C(c2c(C)[nH][nH]c2=O)c2c(C)[nH][nH]c2=O)cc1OCC | 98.1% (active)
14 | O=C1NC(c2ccc(-c3ccccc3[N+](=O)[O-])o2)C(C(=O)c2ccc(Cl)cc2)C(O)(C(F)(F)F)N1 (centres undefined) | 45% (active)
15 | Cc1nn(C(C)(C)C)c(OC(=O)CC(C)C)c1S(=O)(=O)c1ccccc1 | 8.28% (inactive)
16 | C=CCOC(=O)C1=C(C)OC(N)=C(C#N)C1c1ccc(F)cc1 (centres undefined) | 5.83% (inactive)
17 | CCN1CCN(C(c2cccnc2)c2cc(Cl)c3cccnc3c2O)CC1 (centres undefined) | 70% (active)
18 | COc1ccc(Nc2ncnc3ccc(Br)cc23)c(OC)c1 | -1.95% (inactive)
19 | COc1ccc(C(=O)NC2CC(C)(C)NC(C)(C)C2)cc1OC | 0.554% (inactive)
20 | Cc1onc(-c2c(Cl)cccc2Cl)c1C(=O)NNC(=O)c1c(-c2c(Cl)cccc2Cl)noc1C | 0.133% (inactive)
21 | CC(=O)Nc1ccc(N2C(=O)CC(Sc3nccc(C)n3)C2=O)cc1 (centres undefined) | -1.08% (inactive)
22 | CCOC(=O)c1c(C)nc(-c2ccccc2)nc1NC(=O)C(C)C | -0.631% (inactive)
23 | CCCc1cc(=O)oc2c(C)c(OCC(=O)Nc3ccccn3)ccc12 | 0.212% (inactive)
24 | C=CCN1C(=NC(=O)COc2ccccc2)SC2CS(=O)(=O)CC21 (centres undefined) | -0.786% (inactive)

Row | Structure (SMILES) | inhibition
25 | C=CCn1c(SCC(=O)NCC2CCCO2)nc2sc(C)c(C)c2c1=O (centres undefined) | 0.158% (inactive)
26 | CCOC(=O)c1cc(NC(=O)c2ccc(Cl)cc2)c(=O)oc1-c1ccccc1 | -0.694% (inactive)
27 | COc1ccc(-c2ccc(CCC(=O)O)n2NC(=O)c2ccc(C(C)(C)C)cc2)cc1 | 3.63% (inactive)
28 | Cc1ccc(CS(=O)(=O)c2ncc(Cl)c(C(=O)Nc3nnc(C)s3)n2)cc1 | 61% (active)
29 | O=C(NCCc1ccccc1)Oc1ccc(Cl)cc1 | 6.61% (inactive)
30 | O=C(c1nnc(-c2ccc(Cl)cc2)o1)C1CCCC1 | -10.3% (inactive)
31 | Cc1[nH]c2ccccc2c1C(=O)CN1CCCC(C)C1 (centres undefined) | -2.48% (inactive)
32 | N#CCc1c(C#N)c(N)nc(N2CCCC2)c1C#N | 0.638% (inactive)
33 | Cc1cc(C)nc(Nc2cc([N+](=O)[O-])ccc2C)n1 | -2.26% (inactive)
34 | O=C(Nc1ccc(Cl)c(Cl)c1)c1ccccc1NC(=O)C1CC=CCC1C(=O)O (centres undefined) | 0.473% (inactive)
35 | COc1ccc(CCNC(=O)CCC(=O)NC2CCCCC2)cc1OC | -0.371% (inactive)
36 | O=[N+]([O-])c1c(NCCO)cc(Sc2nc3ccccc3s2)c2nonc12 | 94.4% (active)
37 | O=C(O)CSc1c2c(nc3cc(C(=O)Nc4cccc(C(F)(F)F)c4)ccc13)CCCC2 | 45.1% (active)
38 | Cc1cc(C)n2nc(SCC(N)=O)nc2n1 | -1.48% (inactive)
39 | COc1cc(C(F)(F)F)nc2c(Br)c(C(C)(C)C)nn12 | 0.549% (inactive)
40 | COc1c(O)ccc2c1CN1CCc3cc4c(cc3C1C2)OCO4 (centres undefined) | 68.5% (active)
41 | COc1ccc(NC(=O)C(NC(C)=O)C(=O)NCc2ccccc2Cl)cc1 (centres undefined) | -12.2% (inactive)
42 | COc1ccc(C2C(C#N)=C(N)Oc3n[nH]c(C)c32)cc1CN1CCN(c2ccc(F)cc2)CC1 (centres undefined) | 49.8% (active)
43 | C=CCN(C(=O)Nc1ccc2oc(C)nc2c1)c1ccccc1 | 1.61% (inactive)
44 | Cn1c2ccccc2n2c(=O)c(=O)n(CC(=O)c3ccc(F)cc3)nc12 | -7.28% (inactive)
45 | CC(NC(=O)c1ccco1)c1ccc2c(c1)OCO2 (centres undefined) | -3.46% (inactive)
46 | COc1ccc(-n2nnnc2CNC(=O)c2ccc3ccccc3c2)cc1 | -1.28% (inactive)
47 | CC1=NNC(=O)C1CCC(=O)N/N=C\c1cccc(Cl)c1 (centres undefined) | -2.34% (inactive)
48 | COc1cccc(OCCCN2CCCCCC2)c1 | -1.65% (inactive)

Row | Structure (SMILES) | inhibition
49 | Cc1cccc(NC(=O)c2nc(S(=O)(=O)Cc3ccccc3)ncc2Cl)c1 | 78% (active)
50 | CCC(=C/c1sc2ccc3ccccc3c2[n+]1C)/C=C1\Sc2ccc3ccccc3c2N1C | -0.0609% (inactive)
51 | O=c1oc2ccccc2cc1-c1csc(Nc2ccc(O)cc2)n1 | -3.92% (inactive)
52 | Brc1ccc(-c2n(-c3ccccn3)c3ccccc3[n+]2-c2ccccn2)cc1 | 6.87% (inactive)
53 | O=C(CCCN1C(=O)/C(=C\c2ccccc2)SC1=S)Nc1ccccc1O | -1.47% (inactive)
54 | S=C(NCC1COc2ccccc2O1)Nc1ccc(Br)cc1 (centres undefined) | 2.68% (inactive)
55 | Cc1cc(C)nc(SCc2nnc(SCC(=O)OC3CCCCC3)o2)n1 | 0.246% (inactive)
56 | NC(=O)c1cc(S(=O)(=O)NCCCc2ccco2)cs1 | -6.35% (inactive)
57 | Cc1cc(C)c(NC(=O)CN2C(=O)NC(Cc3ccccc3)C2=O)c(C)c1 (centres undefined) | 0.835% (inactive)
58 | Cc1ccc(SC(CC(=O)c2ccc(C(C)(C)C)cc2)C(=O)O)cc1 (centres undefined) | 8.11% (inactive)
59 | CC1=NNC(=O)C1CCC(=O)N/N=C\c1ccc(Cl)c(Cl)c1 (centres undefined) | 0.906% (inactive)
60 | O=C(CN1CCN(S(=O)(=O)c2ccc(Br)cc2)CC1)Nc1ccccc1C(=O)c1ccccc1 | -0.838% (inactive)
61 | O=S(=O)(c1ccc(-c2ccno2)s1)N1CCCCC1 | 0.0995% (inactive)
62 | CC(=O)n1c(C=Nc2ccccc2)c(O)c2ccccc21 | -25.1% (inactive)
63 | CCOP(=O)(OCC)C(Nc1ccc([N+](=O)[O-])cc1)c1ccc(Cl)cc1 (centres undefined) | 5.51% (inactive)
64 | CC(=O)c1c(C)c[nH]c1C | 0.735% (inactive)
65 | CC(C)(C)C1CCC(C(=O)NCC(c2cccs2)N2CCOCC2)CC1 (centres undefined) | 4.62% (inactive)
66 | O=C1CC(c2ccccc2)=NN1c1ccc([N+](=O)[O-])cc1 | 54.9% (active)
67 | O=C(CSc1nc2[nH]ncc2c(=O)[nH]1)Nc1ccc(F)cc1 | -1.71% (inactive)
68 | O=C(Cc1ccccc1)Nc1cccc(NC(=O)c2ccccc2)c1 | -3.56% (inactive)
69 | COc1ccc(C(=O)NCCSc2ccccc2C)cc1 | 3.07% (inactive)
70 | CCOc1ccccc1Nc1ccc2nonc2c1[N+](=O)[O-] | 2.95% (inactive)
71 | CCCC(O)(CCC)C(=O)NN(C(=O)CCl)c1cccc(C)c1 | 18.1% (inactive)
72 | CCOc1ccc(NC(=O)C2CCN(C(=O)N3CCOc4ccccc43)CC2)cc1 | 2.39% (inactive)

Row | Structure (SMILES) | inhibition
73 | Cc1cc(C)n2nc(CNS(=O)(=O)c3c(F)c(F)c(F)c(F)c3F)nc2n1 | 33% (active)
74 | O=C(Oc1ccc(Br)cc1C(=S)N1CCOCC1)c1cccc([N+](=O)[O-])c1 | 32.3% (active)
75 | O=C(Nc1ccccc1)c1nnsc1S(=O)(=O)c1ccc(Cl)cc1 | 70% (active)
76 | Cc1ccsc1/C=N/Nc1ccc(Cl)nn1 | 0.218% (inactive)
77 | COC(=O)c1sc(SC)c(S(=O)(=O)C(C)C)c1N/N=C(\C#N)S(=O)(=O)c1ccccn1 | 3.07% (inactive)
78 | COc1ccc(NC(=O)c2cc(-c3cc(OC)c(OC)c(OC)c3)nc3ccccc23)c(OC)c1 | 10.4% (inactive)
79 | CCCc1[nH]nc2c1C(C1CC=CCC1)C(C#N)=C(N)O2 (centres undefined) | 4.97% (inactive)
80 | O=C(CN1CCCC1)Nc1sc2c(c1C(=O)Nc1ccccc1)CCCC2 | -1.42% (inactive)
81 | CCOc1c(OC)cc(C2C(C#N)=C(N)Oc3n[nH]c(-c4ccncc4)c32)cc1OC (centres undefined) | 23.1% (inactive)
82 | COc1ccc(-c2cc(C(=O)Nc3ccccc3O)c3ccccc3n2)cc1 | -0.565% (inactive)
83 | COc1ccc(-c2cc(C(=O)n3cnc4ccccc43)c3ccccc3n2)cc1 | 37.7% (active)
84 | Cc1ccc(-n2c(=O)cc(N3CCN(Cc4ccccc4)CC3)[nH]c2=O)cc1 | -1.51% (inactive)
85 | Cc1ccc(CC2CC(=O)N(c3nc(C)cc(C)n3)C2=O)cc1 (centres undefined) | -1.07% (inactive)
86 | CCOC(=O)CSc1nc(C)c(Oc2ccc(Cl)cc2Cl)c(=O)[nH]1 | 1.85% (inactive)
87 | CC1=NN(c2ccccc2)C(=O)C1C(=O)c1ccc([N+](=O)[O-])cc1 (centres undefined) | 5.51% (inactive)
88 | Cc1ccsc1/C=N/NC(=O)Cc1cc(=O)[nH][nH]1 | 93.6% (active)
89 | CCN=c1sc(C(=O)Nc2ccccc2)c(C)n1CC | -1.39% (inactive)
90 | COC(=O)c1nc(NC(=O)c2ccc(F)cc2)n[nH]1 | 22.9% (inactive)
91 | O=S(=O)(Nc1n[nH]c(C(F)(F)F)n1)c1ccccc1 | -1.49% (inactive)
92 | CCc1cccc(NC(=O)CCC(=O)O)c1 | -2.03% (inactive)
93 | O=C(CCc1nnc(CCCCc2ccccc2)o1)NC(c1cccnc1)C(F)(F)F (centres undefined) | -3.54% (inactive)
94 | CSCC[C@H](NC(=O)N1CCn2c1nc1ccccc12)C(=O)NC1CCCCC1 | 0.784% (inactive)
